{"source": "PubChem BioAssay AID435022", "about": "(Sanford-Burnham Center for Chemical Genomics, 2010)", "note": "Hit rate of the full screen: of about 330,000 compounds, about 1,100 (0.33%) were called active. The entries come from a sample that favours actives as a whole. Values without a mark were called inactive. No stated cut-off is given here; in the data, active means inhibition above about 35%; inactive means the rest."}
{"test": "inhibitors of PMA/ionomycin-induced NF-kB reporter, 697 cells, primary screen, B-cell NF-kB inhibitor project, cell-based, luminescence, uHTS (AID 435022)", "details": "697 B-cell NF-kB luciferase reporter, 16 h, at 4 µM, active compounds read high"}
{"smiles": "O=C(NOCc1ccccc1)c1cccc([N+](=O)[O-])c1", "inhibition": "-12.3%"}
{"smiles": "COC(=O)c1ccc(C2C3=C(Nc4nnnn42)c2ccccc2OC3)cc1", "note": "(stereo not given)", "inhibition": "3.54%"}
{"smiles": "Cc1onc(-c2c(F)cccc2Cl)c1C(=O)OCC(=O)N1C(C)CCCC1C", "note": "(stereo not given)", "inhibition": "-2.55%"}
{"smiles": "CCOC(=O)C1C(=O)NCC1c1ccccc1", "note": "(stereo not given)", "inhibition": "12.8%"}
{"smiles": "Cc1ccc(NC(=O)c2cc([N+](=O)[O-])ccc2Cl)c(O)c1", "inhibition": "38.8% (active)"}
{"smiles": "CN(Cc1nc(-c2cnccn2)no1)Cc1n[nH]c2c1CCCCC2", "inhibition": "2.89%"}
{"smiles": "COc1ccccc1OCc1nnc(SCC(N)=O)n1-c1ccccc1", "inhibition": "-18.9%"}
{"smiles": "COC(=O)/C(C#N)=C/c1occc1C", "inhibition": "5.66%"}
{"smiles": "COC(=O)c1ccccc1NC(=O)C1CC(=O)N(c2ccc(OC)cc2)C1", "note": "(stereo not given)", "inhibition": "2.44%"}
{"smiles": "CC(C)C[C@@H](N)c1nnc(SCC(=O)c2ccc(Cl)cc2)o1", "inhibition": "67.6% (active)"}
{"smiles": "Cc1cccc(C(=O)Nc2ccc(Oc3cnccn3)cc2)c1", "inhibition": "-6.59%"}
{"smiles": "COc1ccc(C2C=C(c3ccc(Br)cc3)Nc3nc(NS(C)(=O)=O)nn32)cc1", "note": "(stereo not given)", "inhibition": "8.48%"}
{"smiles": "CSc1ncccc1C(=O)OCc1ccc(Br)cc1", "inhibition": "5.14%"}
{"smiles": "CC(NCc1cccs1)C(=O)Nc1cc(Cl)cc(Cl)c1", "note": "(stereo not given)", "inhibition": "7.31%"}
{"smiles": "C=CCn1c(C)cc(C2=NNC(=NCC)SC2)c1C", "inhibition": "37.3% (active)"}
{"smiles": "CC1(C)Oc2ccc3ccc(=O)oc3c2/C(=N/O)C1=O", "inhibition": "-15.2%"}
{"smiles": "C[C@@]12C(=O)N(c3cccc(Br)c3)C(=O)N1[C@H](c1ccc(Cl)cc1)[C@@H]1C(=O)N(C3CCCCC3)C(=O)[C@@H]12", "inhibition": "-15.6%"}
{"smiles": "O=C(OCCO)c1cc(Cl)c(C(=O)OCCO)cc1Cl", "inhibition": "19.5%"}
{"smiles": "Cn1c(CCCOc2ccc(Cl)cc2Cl)n[nH]c1=S", "inhibition": "-42.5%"}
{"smiles": "O=C(C1CCC1)N1CCN(S(=O)(=O)c2ccc([N+](=O)[O-])cc2)CC1", "inhibition": "38.2% (active)"}
{"smiles": "Cc1ccc(-c2c[n+](CC(=O)Nc3ccccc3)c3n2CCC3)cc1", "inhibition": "-7%"}
{"smiles": "CC(=O)c1c(C)[nH]c(C(=O)COC(=O)c2cccc(S(=O)(=O)N(C)c3ccccc3)c2)c1C", "inhibition": "-50%"}
{"smiles": "C=CCOc1ccc(/C=C2\\SC(=S)N(CCC(=O)O)C2=O)cc1", "inhibition": "62.4% (active)"}
{"smiles": "CC(=O)c1cnc(SCC(=O)O)nc1C", "inhibition": "10%"}
{"smiles": "COc1ccc(C=C(C#N)C#N)c(CSc2ccccn2)c1", "inhibition": "7.7%"}
{"smiles": "Cc1cccc(C(=O)Nc2ccc(CC(=O)O)cc2)c1", "inhibition": "40.2% (active)"}
{"smiles": "COc1ccc(S(=O)(=O)N2CCN(C(=O)c3cccs3)CC2)cc1OC", "inhibition": "10.3%"}
{"smiles": "CCOC(=O)c1cc2c(=O)n3ccccc3nc2n(CC(C)C)c1=NC(=O)c1c(-c2c(F)cccc2Cl)noc1C", "inhibition": "36.5% (active)"}
{"smiles": "O=C(CNC(=O)Cc1ccccc1)NCC(=O)OCC(=O)c1ccccc1Cl", "inhibition": "12.5%"}
{"smiles": "O=C(Nc1ccc(C(F)(F)F)cc1)c1cccc(-n2cnnn2)c1", "inhibition": "-26.7%"}
{"smiles": "CCOc1ccc(NC(=O)CN(C)C(=O)c2cccc(S(=O)(=O)N3CCCC3)c2)cc1OCC", "inhibition": "10.1%"}
{"smiles": "Cc1cc(C)nc(N2CCC(C(=O)Nc3ccc4c(c3)OCCO4)CC2)n1", "inhibition": "-5.99%"}
{"smiles": "CCN(CCCNC(=O)CSc1cc(=O)n(C)c2cc(Cl)ccc12)Cc1ccccc1", "inhibition": "2.99%"}
{"smiles": "Cc1ccc(NC(=O)CSc2nnc(CNC(=O)c3ccccc3F)o2)cc1", "inhibition": "0.808%"}
{"smiles": "COc1cc(N=Cc2c(O)[nH]c3ccccc23)cc(OC)c1OC", "inhibition": "45.5% (active)"}
{"smiles": "COc1cc(C(=O)NCc2nnc(SCC(=O)c3ccc(Cl)cc3)o2)cc(OC)c1OC", "inhibition": "7.7%"}
{"smiles": "Cn1c(=O)cc(SCC(=O)N2CCN(C(=O)c3ccco3)CC2)c2ccccc21", "inhibition": "-1.63%"}
{"smiles": "CCCn1c(=NC(C)=O)c(C(=O)OCC)cc2c(=O)n3ccccc3nc21", "inhibition": "4.14%"}
{"smiles": "CCOC(=O)Cc1cc(=O)[nH]c(=O)[nH]1", "inhibition": "-9.76%"}
{"smiles": "COC(=O)Cn1c2ccc(C)cc2c2nc(C)sc21", "inhibition": "20.4%"}
{"smiles": "O=C(O)C1=C[C@H](c2cccs2)C[C@H](OCCCCO)O1", "inhibition": "27.6%"}
{"smiles": "O=C(CN1C(=O)c2ccccc2S1(=O)=O)N1CCc2ccccc21", "inhibition": "62.7% (active)"}
{"smiles": "CCN(CCCNC(=O)c1ccc2c(c1)NC(=O)CN2C)c1cccc(C)c1", "inhibition": "-19.3%"}
{"smiles": "Cc1[nH]nc(SCC(=O)NCC(C)C)c1[N+](=O)[O-]", "inhibition": "9.07%"}
{"smiles": "COc1ccc(NC(=O)Nc2ccc3c(c2)C(=O)N([C@H](C)CO)C[C@H](C)[C@@H](CN(C)C(=O)Nc2ccc4c(c2)OCO4)O3)cc1", "inhibition": "-1.97%"}
{"smiles": "Cc1nc2ccccc2c(=O)n1-c1ccc(F)c(NC(=O)c2cccs2)c1", "inhibition": "-10.2%"}
{"smiles": "Cc1nc2ccccc2c(=O)n1-c1ccc(NS(=O)(=O)c2ccc(F)cc2F)cc1", "inhibition": "1.55%"}
{"smiles": "CCOC(=O)C1CCN(C(=O)C2CCCN(S(=O)(=O)c3ccc(OC)c(Cl)c3)C2)CC1", "note": "(stereo not given)", "inhibition": "-44.7%"}
{"smiles": "O=C(C1CCC1)N1CCc2cc(S(=O)(=O)NCc3cccnc3)ccc21", "inhibition": "-30.3%"}
{"smiles": "CN(C)c1ccc(-n2cccc2/C=N/n2cnnc2)cc1", "inhibition": "-4.94%"}
{"smiles": "COc1ccc2[nH]c(C(=O)N/N=C/c3cc(OC)c(OC)c(OC)c3)cc2c1", "inhibition": "-5.61%"}
{"smiles": "O=C(Nc1cccnc1)c1cc([N+](=O)[O-])ccc1Cl", "inhibition": "12.2%"}
{"smiles": "CCOc1ccc(C(C)NC(=O)CN2C(=O)NC3(CCCCC3)C2=O)cc1OCC", "note": "(stereo not given)", "inhibition": "-6.42%"}
{"smiles": "CCOC(=O)C1=C(O)/C(=C/c2cc(C)n(-c3ccccc3)c2C)N=C1C", "inhibition": "-12.5%"}
{"smiles": "CCCCn1c(N)c(N(CCC(C)C)C(=O)COC(=O)c2ccc(CC)cc2)c(=O)[nH]c1=O", "inhibition": "-5.34%"}
